Measured values taken from PubChem BioAssay (NCI).
Compounds without any hit were thinned out: in the full panel of roughly 79,000, 15% have a hit. Rule as the data show it: active = growth inhibition above about 70%; inactive = the rest.

Experiments:
[1] = NCI Yeast Anticancer Drug Screen. Data for the rad50 strain (AID 155);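 also: 0% = growth of vehicle-only cultures of the same strain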; conditions: S. cerevisiae rad50 strain growth inhibition; at 50.0 µM; active compounds read high
In short: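 Genetically altered yeast (DNA repair pathway); compound treatment; growth inhibition vs vehicle ctrl.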

[2] = NCI Yeast Anticancer Drug Screen. Data for the mec2-1 strain (AID 157); conditions: S. cerevisiae mec2-1 strain, at 50.0 µM, active compounds read high
In short: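 Strain: mec2-1 (DNA repair/cell cycle alteration). Compound exposure, then growth measured; inhibition expressed relative to vehicle.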

[3] = NCI Yeast Anticancer Drug Screen. Data for the sgs1 mgt1 strain (AID 161);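 also: 0% = growth of cultures given vehicle only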; conditions: S. cerevisiae sgs1 mgt1 strain, at 50.0 µM, active compounds read high
In short: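 Test agents were incubated with a DNA-repair-mutant yeast strain. Growth was then read and compared against vehicle-treated controls.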

[4] = NCI Yeast Anticancer Drug Screen. Data for the cln2 rad14 strain (AID 165);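 also: 0% = growth equal to vehicle treated cultures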; conditions: S. cerevisiae cln2 rad14 strain, at 50.0 µM, active compounds read high
In short: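 Compounds are applied to the cln2 rad14 yeast strain, and growth is then compared with that of vehicle-treated cultures to give inhibition.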

[5] = NCI Yeast Anticancer Drug Screen. Data for the bub3 strain (AID 167); conditions: S. cerevisiae bub3 mutant strain, at 50.0 µM, active compounds read high
In short: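 Yeast carrying a defined mutation is treated with each compound, and growth is compared with that of vehicle-exposed cells to give inhibition.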

[6] = NCI Yeast Anticancer Drug Screen. Data for the mlh1 rad18 strain (AID 175); conditions: S. cerevisiae mlh1 rad18 strain growth inhibition; at 50.0 µM; active compounds read high
In short: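 Read-out is yeast growth inhibition, calculated against vehicle-only controls. The compound was applied to a strain engineered with DNA damage repair alterations.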

Measured: growth inhibition

CC(C)(/C=N\O)NO
inactive: [1] -14.8% | [2] -20.4% | [3] 0.4% | [4] 13.6% | [5] -9.05% | [6] -0.9%

C[N+]1=C(/C=C/Nc2ccc(Cl)cc2)C(C)(C)c2ccccc21
inactive: [1] -2.35% | [2] 6.2% | [3] -10.4% | [4] -2.55% | [5] -1.8% | [6] 9.5%

O=C(O)CC(=O)CC(=O)c1ccccc1
inactive: [1] -14.8% | [2] -18.5% | [3] -23.4% | [4] -30.7% | [5] -2.1% | [6] -7.4%

Oc1ccc(C(O)CNCCCCCCNCC(O)c2ccc(O)c(O)c2)cc1O (centres undefined)
inactive: [1] -17.2% | [2] 6.65% | [3] -2% | [4] 6.5% | [5] -1.45% | [6] -4.65%

C=CCc1cccc(CC=C)c1OCCN(CC)CC
inactive: [1] 13.4% | [2] 17.1% | [3] 17.6% | [4] 10.2% | [5] 7.3% | [6] 16.8%

O=C(Nc1ccc(Cl)cc1Cl)C(=O)C(C(=O)c1ccncc1)C1OC(=O)c2ccccc21 (centres undefined)
inactive: [1] -1% | [2] -38.3% | [3] -29.2% | [4] 23.4% | [5] 7.95% | [6] -0.4%

Nc1nc(N)c2cc(S(=O)(=O)c3ccc(Cl)cc3)ccc2n1
inactive: [1] 21.9% | [2] 36.1% | [3] 12.5% | [4] -12.2% | [5] 17.8% | [6] 28.6%

CC1=C(C)C2(C)C(C)C2(C)C1C (centres undefined)
inactive: [1] -5.8% | [2] -13.3% | [3] 17.9% | [4] 20.6% | [5] 35% | [6] -1.7%

CN(C(=O)C1(C(=O)C=[N+]=[N-])CC1)c1ccccc1
inactive: [1] -3.8% | [2] -4.4% | [3] -14.8% | [4] 1.3% | [5] -2.55% | [6] 7.3%

c1ccc(Oc2ccccc2-c2ccccc2)cc1
inactive: [1] 6.1% | [2] -26.1% | [3] -0.7% | [4] -0.65% | [5] -23.1% | [6] 15.9%

CC(=O)Nc1ccc(C)cc1[N+](=O)[O-]
inactive: [1] -29.6% | [2] 1.15% | [3] -29.2% | [4] -29.9% | [5] -42.5% | [6] -43.2%

Nc1nc2c(c(-c3ccc(Cl)cc3)n1)CN(c1ccc(Br)cc1)C2=O
inactive: [1] 40.5% | [2] 0.8% | [3] -4.85% | [4] 12.7% | [5] -3.1% | [6] 11.9%

COC1(C)C=NCC(C)(C)NC(=O)C(C)(OC)C=NCC(C)(C)NC1=O (centres undefined)
inactive: [1] -12.4% | [2] -27.6% | [3] -29.4% | [4] -16.4% | [5] -21.6% | [6] -26.5%

CCCCCCCCCCCCCCCCCCOCCOCCOCCOCCO
inactive: [1] -21.7% | [2] -10.3% | [3] -23.5% | [4] -43.5% | [5] -3.25% | [6] -19.5%

O=C(Nc1ccccc1CCl)Nc1ccccc1CCl (tested in a mixture with another compound)
inactive: [1] 7.6% | [2] 3.35% | [3] -11.4% | [4] 3.65% | [5] -4.1% | [6] 15.4%

C=CC(OC(=O)/C=C/C)OC(=O)/C=C/C
inactive: [1] 16.9% | [2] 0.85% | [3] 6.8% | [4] 12.6% | [5] 20.1% | [6] 21.6%

Cc1cccc(C(=O)OCCCl)c1
inactive: [1] 15.6% | [2] -7.5% | [3] 8.3% | [4] -29.1% | [5] 5% | [6] 5.2%

COc1cc(C(=O)Oc2c(C(C)=O)sc3c2c(=O)n(-c2ccccc2)c(=S)n3-c2ccccc2)cc(OC)c1OC
inactive: [1] 19.7% | [2] -5.8% | [3] 8.45% | [4] -13.7% | [5] 17.9% | [6] 22.5%

COc1ccc(C(O)C(NCc2ccccc2)c2ccccc2)cc1 (centres undefined)
inactive: [1] 7.75% | [2] -7.3% | [3] 13.2% | [4] 11.8% | [5] 2.55% | [6] 23.9%

COc1nc2c(c(O)cn2C2OCC(OC(C)=O)C(OC(C)=O)C2OC(C)=O)c(=O)n1C (centres undefined)
inactive: [1] -1.65% | [2] -5.9% | [3] -25.8% | [4] -2.75% | [5] -1% | [6] 15.8%

NS(=O)(=O)c1ccc(N2C(=O)C3C(C2=O)C2(Cl)C(Cl)=C(Cl)C3(Cl)C2(Cl)Cl)cc1 (centres undefined)
inactive: [1] -6.4% | [2] -6.95% | [3] 3.25% | [4] 15.1% | [5] -4.7% | [6] 20.6%

c1ccc(CNC(c2ccccc2)C(NCc2ccccc2)c2ccccc2)cc1 (centres undefined)
inactive: [1] -7.35% | [2] -0.75% | [3] -14.3% | [4] -38.4% | [5] 6.15% | [6] 10.2%

CCOC(=O)c1ccc(NC(=O)c2ccc(Cl)cc2Cl)cc1
inactive: [1] -7.7% | [2] 18.6% | [3] 6.5% | [4] -18.1% | [5] 36.6% | [6] -4.25%

COc1cc(OC)c(C(=O)/C=C/c2ccccc2)c(O)c1OC
inactive: [1] 24.8% | [2] -7.8% | [3] 20.9% | [4] -45.2% | [5] -15.1% | [6] 30.6%

O=C(O)c1cccn1-c1ccccc1
inactive: [1] -4.05% | [2] -24.6% | [3] -1.55% | [4] -21.1% | [5] -10.2% | [6] -15.6%

COc1cc2ccc3c[n+](C)ccc3c2cc1OC
inactive: [1] 2.25% | [2] -30.9% | [3] -13.4% | [4] -22.4% | [5] -20.9% | [6] -57.6%

CCCCCCCCC(C)C
inactive: [1] 1.25% | [2] 3.35% | [3] -0.3% | [4] 10.8% | [5] 1.65% | [6] -2.65%

CCNC1CC(C(C)(C)NCC)CC=C1C (centres undefined)
inactive: [1] -31.4% | [2] -25.2% | [3] -38.7% | [4] -15.4% | [5] -46.9% | [6] -55.2%

C/C(CCn1[nH]c(=O)ccc1=O)=N\O
inactive: [1] -6.55% | [2] -19.2% | [3] -5.8% | [4] -12.1% | [5] -24.6% | [6] -11.3%

O=C1/C(=C/c2ccccc2)SC(=S)N1C1OC(CO)C(O)C(O)C1O (centres undefined)
inactive: [1] 3.45% | [2] 11.8% | [3] -8.4% | [4] 8.95% | [5] -3.95% | [6] 6.9%

CCOC(=O)/C(I)=C/c1cc(OC)c(OC)c(OC)c1
inactive: [1] -2.2% | [2] 15.5% | [3] 4.6% | [4] 13.9% | [5] 28.2% | [6] 19.9%

O=C(Nc1ccc(Cl)cc1)c1cccnc1
inactive: [1] 10.1% | [2] -10.7% | [3] 32.8% | [4] -8.5% | [5] 34.4% | [6] 15.6%

O=C1c2ccccc2CC12Cc1ccccc1C2
inactive: [1] 2.05% | [2] -17.4% | [3] -3.85% | [4] -15.3% | [5] -29.7% | [6] 0.15%

Cc1c(C(=O)O)c2cc3ccccc3cc2c(=O)n1C
inactive: [1] -22.1% | [2] -34.6% | [3] -10.1% | [4] -40.6% | [5] -23.9% | [6] -35%

CCOC(=O)/C(=C\n1c(=S)[nH]c2cc(C)ccc21)C(=O)c1ccccc1
inactive: [1] -41.2% | [2] -60.5% | [3] -18.8% | [4] 10.8% | [5] -14.2% | [6] -13.5%

COC(C)CCOC(=O)c1ccccc1C (centres undefined)
inactive: [1] 10% | [2] -6.1% | [3] 0.8% | [4] -21.8% | [5] 24.9% | [6] 3.2%

CCOc1c(Cc2ccccc2)c(=O)n2c3ccccc3n(CC)c2c1C#N
inactive: [1] -4.75% | [2] -6.05% | [3] 0.25% | [4] -11.8% | [5] -29.9% | [6] -10.8%

COC(=O)Nc1nc2ccc(-n3c(C)nc4ccccc4c3=O)cc2[nH]1
inactive: [1] 10.8% | [2] -0.45% | [3] 6.35% | [4] 8.5% | [5] 4.95% | [6] 15.8%

COc1ccc(C[n+]2ccccc2C#N)cc1OC
inactive: [1] 4.7% | [2] -13.8% | [3] -10.4% | [4] -15.8% | [5] 4.25% | [6] 3.2%
